# The list is not random: actives were taken first. Their share in the collection is about 12%.
# Sfp inh: inhibitors of Bacillus subtilis Sfp phosphopantetheinyl transferase | hit rate 3.5% among 310,000 | AID 1490 | Biochemical Sfp PPTase activity, qHTS | Potency, µM, without a hit: largest response in the series, negative = inhibition, hits mostly inhibitors;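 also: the enzyme is Sfp with the accession as filed and its product quenches rhodamine fluorescence; 0% = enzyme reaction without inhibitor and -100% = no enzyme wells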
#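 Compounds were incubated with enzyme (final 15 nM) for 15 min at room temperature before substrate addition started the reaction. Fluorescence at 525 nm excitation, 598 nm emission was recorded immediately and after 30 minutes.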
# HP1b binding inh: blocks HP1-beta chromodomain binding to methylated histone tails; AlphaScreen HP1-beta / biotin-H3K9me3 peptide binding; P83916; AID 540317; hit rate 0.56% among 390,000; Potency, µM (top dose mostly 114 µM), inactives show at the highest dose activity change, negative = inhibition, hits mostly inhibitors; also: nearly all actives have a fitted effect of over 70% in size
#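 Compound inhibition of the preformed complex between 50 nM HP1-beta and 50 nM biotinylated H3K9me3 peptide was read by AlphaScreen. Buffer was PBS pH 7.4 with 0.01% Tween-20. Incubations ran 30 min at room temperature, with 10 ug/mL donor/acceptor beads.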
# G9a inh: inhibitors of human histone lysine methyltransferase G9a; Q96KQ7; G9a H3K9 monomethylation, AlphaScreen, 2 h; Potency, µM (highest dose often 102 µM), for the others: at the highest dose activity, negative = inhibition, actives largely listed as inhibitors; hit rate 8.8% among 350,000; also: % is scaled to controls: 0 for no effect and ±100 for the full control effect; nearly all actives have a fitted effect of over 75% in size
#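 G9a (20 nM) was preincubated 15 min with compound, then reacted 2 h at room temperature with 500 nM biotin-H3K9 peptide and 20 µM SAM. Monomethyl-H3K9 detected by AlphaScreen using anti-H3K9me1 antibody.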
# BAZ2B block: BAZ2B (human) inhibition. hit rate 4.4% among 360,000. AlphaScreen BAZ2B-H3K14Ac peptide displacement. Potency, µM (series often up to 114 µM), for the others: at the highest dose activity change, negative = inhibition, most hits filed as inhibitors. AID 504333; also: % is scaled to controls: 0 for no effect and ±100 for the full control effect; nearly all actives have a fitted effect of over 60% in size
#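 Compounds, titrated to a top concentration of 110 uM, were incubated 30 min at room temperature with preformed BAZ2B/acetyl-K14 H3 peptide complex (50 nM each). Proximity signal was measured by AlphaScreen after 20 min with beads.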
# JMJD2A Tudor: inhibitors of human JMJD2A Tudor domain; AID 504339; O75164; hit rate 4.4% among 390,000; AlphaScreen JMJD2A-Tudor / H3K4me3 peptide binding; Potency, µM (doses to about 114 µM), without a hit: at the highest dose activity change, negative = inhibition, hits mostly inhibitors; also: % is scaled to controls: 0 for no effect and ±100 for the full control effect; nearly all actives have a fitted effect of over 50% in size
# Target sequence (O75164 whole entry, looked up, the tested form may be a part): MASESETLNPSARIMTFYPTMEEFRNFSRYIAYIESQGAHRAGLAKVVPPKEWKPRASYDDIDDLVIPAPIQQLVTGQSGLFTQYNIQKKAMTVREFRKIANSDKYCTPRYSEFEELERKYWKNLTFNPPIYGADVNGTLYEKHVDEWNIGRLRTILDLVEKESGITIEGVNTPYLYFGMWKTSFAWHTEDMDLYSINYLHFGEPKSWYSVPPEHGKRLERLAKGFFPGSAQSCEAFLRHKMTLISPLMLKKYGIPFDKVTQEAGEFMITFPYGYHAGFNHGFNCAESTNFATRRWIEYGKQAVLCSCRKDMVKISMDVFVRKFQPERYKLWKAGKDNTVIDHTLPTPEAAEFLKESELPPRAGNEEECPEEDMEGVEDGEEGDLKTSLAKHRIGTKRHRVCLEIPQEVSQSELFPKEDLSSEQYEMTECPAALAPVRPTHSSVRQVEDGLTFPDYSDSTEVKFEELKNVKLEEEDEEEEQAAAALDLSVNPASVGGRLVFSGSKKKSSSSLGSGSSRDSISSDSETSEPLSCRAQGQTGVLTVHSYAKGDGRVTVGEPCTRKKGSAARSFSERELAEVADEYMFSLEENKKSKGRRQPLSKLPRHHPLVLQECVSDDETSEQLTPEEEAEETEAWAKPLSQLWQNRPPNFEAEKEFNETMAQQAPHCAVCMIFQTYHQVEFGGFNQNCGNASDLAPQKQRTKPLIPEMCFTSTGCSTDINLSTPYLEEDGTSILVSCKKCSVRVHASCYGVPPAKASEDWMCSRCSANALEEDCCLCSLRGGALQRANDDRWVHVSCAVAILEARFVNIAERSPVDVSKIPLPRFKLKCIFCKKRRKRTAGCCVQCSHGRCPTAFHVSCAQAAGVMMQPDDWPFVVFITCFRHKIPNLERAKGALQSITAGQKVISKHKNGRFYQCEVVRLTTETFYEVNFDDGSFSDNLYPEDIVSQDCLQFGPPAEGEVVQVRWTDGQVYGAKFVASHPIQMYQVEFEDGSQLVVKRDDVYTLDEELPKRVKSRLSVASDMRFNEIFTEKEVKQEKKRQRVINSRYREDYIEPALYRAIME
# * hit, by the source's call; ? = inconclusive; · = no result shown; ! = not active in a repeat; [ ] = another dose, or the depositor's remark. Calls follow the shape of the dose curve; as a rule, active = well fitted curve in the direction sought with a large enough effect; inconclusive = small, poorly fitted or top-dose-only effect, or another doubt; inactive = no such curve, though single readings can be large; an effect the other way counts as inactive or inconclusive. Potency is read from the fitted curve at half-maximal effect.
SMILES,Sfp inh,HP1b binding inh,G9a inh,BAZ2B block,JMJD2A Tudor
O=C(/C(N=Nc1cccc(C(F)(F)F)c1)=C(/O)c1cccs1)C(F)(F)F,-6%,?,20µM*,?,50µM*
CCCc1cc(=O)[nH]c(=S)[nH]1,50µM*!,41%,-48%[12.7 µM],-1%,-12%
O=C(CNC1CCCCCC1)Nc1ccccc1N1CCCCC1,?,?,?,?,1.4µM*
O=C(Oc1cc(=O)oc2c1c(=O)n1c3c(cccc23)CC1)c1ccccc1,-16%,-3%,·,50µM*,?
CCCCn1nc(C(=O)Nc2c(C)n(C)n(-c3ccccc3)c2=O)c2ccccc2c1=O,·,32%,-9%[59 µM],-6%,-11%
O=C1CCCC/C1=C\Nc1ccccc1C(=O)O,-3%,13%,50µM*,-28%,?
O=C(Nc1ccc([N+](=O)[O-])cn1)c1cc(-c2cccc(Br)c2)nc2ccccc12,6%,-14%,?,-30%,-34%
CCOc1ccc(S(=O)(=O)n2nc(C)c(S(=O)(=O)N3CCOCC3)c2C)cc1,-1%,7%,50µM*,?,-15%
O=C(NCc1cccnc1)c1ccc(NC(=O)c2ccc(Br)cc2)cc1,-18%,35%,45µM*,-13%,-33%
O=C(NCc1ccccc1Cl)c1cccc(C(F)(F)F)c1,-3%,41%,45µM*,20%,17%
O=C(Nc1ccc2ncccc2c1)c1ccccc1Cl,12%,20%,10µM*,-20%,-4%
O=C1c2ccccc2C(=O)N1CCc1nc(-c2ccccn2)no1,0%,9%,-2%[59 µM],-3%,-7%
Cc1cc(C)c(OCCN2CCCC2)c(Cl)c1,-16%,-22%,45µM*,-32%,-100%
O=[N+]([O-])c1cc(CN2CCC(O)CC2)ccc1Cl,-13%,?,13µM*,50µM*,0.89µM*
COC(=O)c1cc(C(=O)Nc2cc(C)on2)cc([N+](=O)[O-])c1,15%,55%,2%,-1%,4%
CC1CCCN(CC(=O)Nc2ccc(S(=O)(=O)NC3CCCCC3)cc2)C1 (configuration not stated),-9%,14%,?,-2%,-15%
COC(=O)/C(=C\Nc1ccc(Oc2ccc(F)cc2F)nc1)NC(=O)c1ccccc1,5%,31%,0%,-17%,-11%
COC(=O)COc1ccc2c(c1)O/C(=C\c1ccco1)C2=O,56µM*,-19%,25µM*,?,?
S=C(NCCc1ccccn1)Nc1ccc(Cl)cc1Cl,-6%,25%,-3%,-12%,-8%
Cc1nc2c(cc1C(=O)N/N=C/c1ccc(O)c(O)c1)c(=O)n(C)c(=O)n2C,-22%,-17%,?,-25%,35µM*
CCc1ccccc1NC(=O)CCS(=O)(=O)c1ccc(Br)cc1,22%,?,50µM*,79µM*,?
NS(=O)(=O)c1cccc(NC(=S)NCc2ccc3c(c2)OCO3)c1,-20%,3%,50µM*,-19%,-20%
Cc1ccc(Cl)c2c1NC(=O)C2(O)CC(=O)c1ccccc1O (configuration not stated),3%,19%,14µM*,-13%,5%
CSc1ccc(C(c2c(C(=O)O)[nH]c3ccccc23)c2c(C(=O)O)[nH]c3ccccc23)cc1,25%,15%,21%[0.501 µM],50µM*,-19%
O=C1c2ccccc2C(=O)N1CCCc1nc(-c2ccccn2)no1,-16%,-14%,22%[59 µM],?,79µM*
SMILES,Sfp inh,HP1b binding inh,G9a inh,BAZ2B block,JMJD2A Tudor
COC(=O)c1ccc(Cl)cc1NC(=O)N(C)CCc1c(C)nn(C)c1C,·,19%,2%[59 µM],-15%,-4%
COc1ccc(-c2cn(/N=C/c3ccc(Cl)cc3Cl)c(N)n2)cc1,2%,3%,35µM*,-12%,-19%
CCOc1cc(C(=O)Nc2ccc(-c3nc4ncccc4o3)cc2C)cc(OCC)c1OCC,·,6%,0%[59 µM],-15%,-16%
Cc1ccc(NC(=O)c2ccc(Cl)cc2Cl)c(C(=O)c2ccccc2)c1,·,30%,0%[59 µM],2%,4%
CC(=O)N1N=C(c2cccc([N+](=O)[O-])c2)OC1c1ccc(Cl)cc1Cl (configuration not stated),-7%,-19%,-24%,?,?
COc1ccc(C(=O)C(CCC(CNC(C)(C)C)C(=O)c2ccc(OC)cc2)CNC(C)(C)C)cc1 (configuration not stated),7%,24%,-28%,-1%,-13%
COc1ccc(-c2nc3c4ccccc4n(CC(=O)N4CCN(c5ccccc5F)CC4)c(=O)n3n2)cc1,·,15%,5%[59 µM],-3%,-7%
c1ccc(Cc2ccc(OCCCNC3CCCC3)cc2)cc1,?,·,13µM*,56µM*,·
COc1ccc(Cn2nnnc2CN(Cc2cc3cc(C)ccc3[nH]c2=O)C2CCCC2)cc1,20µM*,9%,?,8%,-24%
O=C(O)c1cc(=O)c2ccccc2[nH]1,-24%,13%,10µM*!,?,?
O=C(Nc1ccc(Br)cc1)C1CCCN(S(=O)(=O)c2ccc(Br)s2)C1 (configuration not stated),·,23%,-33%[59 µM],-1%,3%
Cn1c(=O)n(Cc2ccccc2)c(=O)c2c1nc1n2CCN1c1ccccc1,·,30%,-30%[59 µM],-15%,-14%
Cc1nc(NC(=O)c2ccccc2)sc1-c1csc(Nc2ccc(F)cc2)n1,-7%,·,32µM*,?,·
Cc1ccc(NC(=O)CCCc2nc3ccccc3c(=O)[nH]2)c(Cl)c1,·,28%,-18%[59 µM],-1%,-13%
C=CCn1c(C)cc(C(=O)CSc2nnc(-c3cccc(S(=O)(=O)N(CC)CC)c3)o2)c1C,5%,20%,-35%[12.7 µM],-33%,-3%
CCOC(=O)c1ccccc1NC(=O)CN1C(=O)CC(c2ccccc2)Sc2ccccc21 (configuration not stated),·,12%,-28%[59 µM],-10%,-20%
O=[N+]([O-])c1ccc(/C=N/N/C(=N/c2ccccn2)c2ccccn2)cc1,45µM*,23%,10%[12.7 µM],-3%,-29%
COc1ccc(CNCc2c(C(=O)O)c(C)n(Cc3ccccc3C)c2C)cc1OC,·,6%,5%[59 µM],-29%,-20%
CN(CC(=O)Nc1ccc(F)c(F)c1F)C(=O)c1cc(-c2ccncc2)nc2ccccc12,·,-4%,56µM*,-7%,-28%
O=C(CCC(=O)N1CCOc2ccccc21)Nc1cc(F)ccc1F,2%,13%,·,6%,?
Cc1cccc(-n2c(=S)[nH]c3c(oc4ccccc43)c2=O)c1,-23%,26%,13µM*,-6%,-1%

# Bioassay records: PubChem BioAssay, National Center for Advancing Translational Sciences (NCATS)
